The source made the active and inactive calls. Unless noted, the rule behind the calls is not given here.

Assay [1] in a line: compounds binding Alexa647 anti-His antibody – biochemical, small-molecule microarray, 635 nm fluorescence, artefact control for SMM control protein annotation, primary screen (AID 1128).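 Note: score merges feature fluorescence with signal-to-noise for each printed compound spot.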 As to conditions: higher = more signal.
The subject of assay [2] is Human papillomavirus type 1a E7 protein (residues 1-88). Nature of the assay: HPV1a E7 small-molecule binders, primary screen, biochemical, small-molecule microarray, residues 1-88, 635 nm (AID 1129). The settings on record: small-molecule microarray binding, fluorescence 635 nm; higher = more signal.
Assay [3] concerns the target Focal adhesion kinase 1 (Homo sapiens) (UniProt Q05397). Nature of the assay: PTK2 protein binding on printed compound slides – biochemical, small-molecule microarray, 635/667 nm fluorescence, BSA, DTT, primary screen (AID 1130).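 Note: composite of spot emission at 667 nm and signal to noise over triplicate slides.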 As to conditions: 635 nm fluorescence, higher = more signal.
The subject of assay [4] is Fibrinogen (Alexa647-labelled). Nature of the assay: Alexa647-fibrinogen binding to printed small molecules – biochemical, small-molecule microarray, 635/667 nm fluorescence, artefact control for SMM control-protein annotation, profiling panel (AID 1131).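 Note: z-score merges 667 nm fluorescence with per-spot signal-to-noise over triplicate slides.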 As to conditions: fibrinogen-A647 binding fluorescence, higher = more signal.
For assay [5], the target named is Follistatin (Homo sapiens) (UniProt P19883). Nature of the assay: FST protein binding to printed compounds – biochemical, small-molecule microarray, 635/667 nm fluorescence, primary screen (AID 1132). As to conditions: 635 nm fluorescence, higher = more signal.
Sequence of Follistatin (Homo sapiens) (P19883 whole entry, looked up): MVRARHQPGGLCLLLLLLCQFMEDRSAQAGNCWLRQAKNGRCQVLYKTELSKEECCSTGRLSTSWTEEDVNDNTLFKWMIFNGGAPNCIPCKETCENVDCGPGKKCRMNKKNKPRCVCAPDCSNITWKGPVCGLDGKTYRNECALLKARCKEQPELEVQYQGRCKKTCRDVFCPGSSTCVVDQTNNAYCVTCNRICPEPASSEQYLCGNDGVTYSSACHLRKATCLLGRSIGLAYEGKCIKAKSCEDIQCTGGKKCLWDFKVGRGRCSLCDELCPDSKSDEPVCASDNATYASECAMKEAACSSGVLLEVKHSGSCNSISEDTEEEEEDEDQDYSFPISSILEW
Assay [6] concerns the target Fibroblast growth factor 2 (Homo sapiens) (UniProt P09038). Nature of the assay: basic fibroblast growth factor binding to printed compounds – biochemical, small-molecule microarray, 635/667 nm fluorescence, primary screen (AID 1133). As to conditions: FGF2, fluorescence 635/667, higher = more signal.
The nature of assay [7]: JC-1 mitochondrial potential readout, lung cancer cells – cell-based, A549, JC-1 fluorescence, basal, 24 h, 100 nL, profiling panel (AID 1138).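 Note: A549 lung adenocarcinoma cells under basal conditions with no added stimulus; test concentration not given here.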 As to conditions: higher = more signal.
For assay [8], the system named is Lefty1. Nature of the assay: Lefty1 protein binding to printed compounds – biochemical, small-molecule microarray, 635/667 nm fluorescence, primary screen (AID 1139). As to conditions: fluorescence 635/667, higher = more signal.
The subject of assay [9] is wheat germ agglutinin (Triticum aestivum), Alexa647-labelled. Nature of the assay: Alexa647-WGA lectin binding to printed small molecules – biochemical, small-molecule microarray, 635/667 nm fluorescence, artefact control for SMM control-protein annotation, profiling panel (AID 1140).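 Note: score merges 667 nm feature emission with signal to noise over triplicate slides.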 As to conditions: WGA-A647 binding, 635 nm fluorescence, higher = more signal.
The target of assay [10] is Luciferin 4-monooxygenase (Photinus pyralis) (UniProt P08659). Nature of the assay: inhibition of purified Photinus pyralis luciferase – biochemical, luminescence, purified enzyme, 2006 set, primary screen (AID 1141).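 Note: cell-free assay with purified firefly luciferase at 100 ng per well in PBS; test concentration not given here.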 The settings on record: purified firefly luciferase, SteadyGlo luminescence, 30 min; higher = more signal, called active from +8 up or from −8 down.
Sequence of Luciferin 4-monooxygenase (Photinus pyralis) (P08659 whole entry, looked up): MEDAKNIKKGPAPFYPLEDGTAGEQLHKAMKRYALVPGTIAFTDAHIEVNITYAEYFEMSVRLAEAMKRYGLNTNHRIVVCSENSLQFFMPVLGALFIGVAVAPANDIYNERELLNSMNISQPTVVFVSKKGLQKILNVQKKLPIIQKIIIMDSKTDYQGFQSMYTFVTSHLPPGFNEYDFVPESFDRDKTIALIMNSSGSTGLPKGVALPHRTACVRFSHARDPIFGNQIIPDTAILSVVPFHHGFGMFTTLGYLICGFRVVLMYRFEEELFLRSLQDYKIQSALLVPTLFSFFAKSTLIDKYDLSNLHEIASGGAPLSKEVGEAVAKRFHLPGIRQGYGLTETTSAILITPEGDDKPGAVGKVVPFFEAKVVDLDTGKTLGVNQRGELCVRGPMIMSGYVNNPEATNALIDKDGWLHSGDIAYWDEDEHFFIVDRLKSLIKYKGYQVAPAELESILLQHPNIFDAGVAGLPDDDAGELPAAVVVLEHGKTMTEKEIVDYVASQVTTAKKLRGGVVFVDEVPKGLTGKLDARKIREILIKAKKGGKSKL
Assay [11] deals with Wnt5a (protein binding on small-molecule microarray). Nature of the assay: small molecules binding Wnt5a protein – biophysical, small-molecule microarray, 635/667 nm fluorescence, primary screen (AID 1142).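 Note: fluorescence read at 667 nm with signal to noise per printed feature.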 As to conditions: 635 nm fluorescence, higher = more signal.
Assay [12] is described as follows: ATP-based viability of Huh7 replicon cells – cell-based, CellTiter-Glo luminescence, basal, 48 h, cytotoxicity control for HCV replication inhibitor project, primary screen (AID 1143).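 Note: Huh7 hepatoma cells carrying a hepatitis C replication reporter with no stimulus; test concentration not given here.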 The settings on record: higher = more signal, called active from +8 up or from −8 down.
A short description of assay [13]: Pseudomonas biofilm growth suppression – PAO1 strain, BacTiter-Glo luminescence, LB-PBS, primary screen (AID 1144). The settings on record: P. aeruginosa PAO1 biofilm, 12 h, higher = more signal.
Assay [14] in a line: basal CRE-LacZ reporter activity in PC12 – cell-based, unstimulated, primary screen (AID 1145). The settings on record: no forskolin, luminescence, 4.5 h, higher = more signal, called active from +8 up or from −8 down.
Assay [15] is described as follows: forskolin-driven CRE-LacZ activity in PC12 – cell-based, CRE-LacZ reporter, forskolin-stimulated, primary screen (AID 1146).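 Note: PC12 cells with 6xCRE LacZ reporter stimulated by forskolin 10 µM; beta-galactosidase reporter signal reflecting CREB driven transcription.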 The settings on record: luminescence, 4.5 h, higher = more signal, called active from +8 up or from −8 down.
Assay [16] has as its target Streptavidin (Streptomyces avidinii) (UniProt P22629). Nature of the assay: compounds binding control protein streptavidin – biophysical, small-molecule microarray, 635/667 nm fluorescence, artefact control for SMM compound annotation, primary screen (AID 1147).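 Note: signal reflects streptavidin binding to arrayed compounds as a control protein.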 The settings on record: higher = more signal.
A short description of assay [17]: probe aInhba binding on compound microarray – biochemical, small-molecule microarray, 635/667 nm fluorescence, primary screen (AID 1148).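 Note: score merges 667nm spot fluorescence with signal-to-noise for antibody binding to printed compounds.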 As to conditions: higher = more signal.
Assay [18] deals with Torsin-1A (Homo sapiens) (UniProt O14656). Nature of the assay: TOR1A wild-type binding on microarray – cell lysate, small-molecule microarray, lysate, 635/667 nm, primary screen (AID 1149). As to conditions: COS7 hTOR1A-WT lysate, 635 nm fluorescence, higher = more signal.
Sequence of Torsin-1A (Homo sapiens) (O14656 whole entry, looked up): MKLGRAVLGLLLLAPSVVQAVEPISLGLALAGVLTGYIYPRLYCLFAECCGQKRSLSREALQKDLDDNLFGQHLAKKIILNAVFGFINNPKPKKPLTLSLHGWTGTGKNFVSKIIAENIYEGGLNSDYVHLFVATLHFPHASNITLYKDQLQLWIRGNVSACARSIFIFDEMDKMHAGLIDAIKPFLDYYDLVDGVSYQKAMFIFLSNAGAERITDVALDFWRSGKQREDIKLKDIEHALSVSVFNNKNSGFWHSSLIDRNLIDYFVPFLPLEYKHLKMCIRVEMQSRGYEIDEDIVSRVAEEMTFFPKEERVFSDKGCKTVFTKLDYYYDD
Assay [19] has the same target. Nature of the assay: torsin A mutant lysate binding on microarrays – cell lysate, small-molecule microarray, COS7 lysate, 635/667 nm fluorescence, primary screen (AID 1150).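 Note: score pools 667 nm emission and signal to noise measuring lysate protein binding.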 As to conditions: COS7 hTOR1A mutant lysate, 635 nm fluorescence, higher = more signal.
The subject of assay [20] is Sonic hedgehog protein (Shh). Nature of the assay: Sonic hedgehog microarray binding compounds – biochemical, small-molecule microarray, 635/667 nm fluorescence, primary screen (AID 1151).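 Note: Shh protein binding to compounds spotted on small-molecule microarray slides; score combines spot fluorescence intensity with signal-to-noise across triplicate slides.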 The settings on record: 635 nm fluorescence, higher = more signal.

Sequence of Fibroblast growth factor 2 (Homo sapiens) (P09038 whole entry, looked up): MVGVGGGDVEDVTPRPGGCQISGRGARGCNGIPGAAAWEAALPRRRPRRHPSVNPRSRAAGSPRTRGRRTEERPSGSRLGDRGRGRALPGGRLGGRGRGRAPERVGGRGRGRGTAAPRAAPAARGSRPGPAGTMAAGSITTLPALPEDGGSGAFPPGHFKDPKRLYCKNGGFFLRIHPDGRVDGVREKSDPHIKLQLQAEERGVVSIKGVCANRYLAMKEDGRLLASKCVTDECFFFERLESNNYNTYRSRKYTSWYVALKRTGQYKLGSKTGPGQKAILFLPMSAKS
Sequence of Focal adhesion kinase 1 (Homo sapiens) (Q05397 whole entry, looked up): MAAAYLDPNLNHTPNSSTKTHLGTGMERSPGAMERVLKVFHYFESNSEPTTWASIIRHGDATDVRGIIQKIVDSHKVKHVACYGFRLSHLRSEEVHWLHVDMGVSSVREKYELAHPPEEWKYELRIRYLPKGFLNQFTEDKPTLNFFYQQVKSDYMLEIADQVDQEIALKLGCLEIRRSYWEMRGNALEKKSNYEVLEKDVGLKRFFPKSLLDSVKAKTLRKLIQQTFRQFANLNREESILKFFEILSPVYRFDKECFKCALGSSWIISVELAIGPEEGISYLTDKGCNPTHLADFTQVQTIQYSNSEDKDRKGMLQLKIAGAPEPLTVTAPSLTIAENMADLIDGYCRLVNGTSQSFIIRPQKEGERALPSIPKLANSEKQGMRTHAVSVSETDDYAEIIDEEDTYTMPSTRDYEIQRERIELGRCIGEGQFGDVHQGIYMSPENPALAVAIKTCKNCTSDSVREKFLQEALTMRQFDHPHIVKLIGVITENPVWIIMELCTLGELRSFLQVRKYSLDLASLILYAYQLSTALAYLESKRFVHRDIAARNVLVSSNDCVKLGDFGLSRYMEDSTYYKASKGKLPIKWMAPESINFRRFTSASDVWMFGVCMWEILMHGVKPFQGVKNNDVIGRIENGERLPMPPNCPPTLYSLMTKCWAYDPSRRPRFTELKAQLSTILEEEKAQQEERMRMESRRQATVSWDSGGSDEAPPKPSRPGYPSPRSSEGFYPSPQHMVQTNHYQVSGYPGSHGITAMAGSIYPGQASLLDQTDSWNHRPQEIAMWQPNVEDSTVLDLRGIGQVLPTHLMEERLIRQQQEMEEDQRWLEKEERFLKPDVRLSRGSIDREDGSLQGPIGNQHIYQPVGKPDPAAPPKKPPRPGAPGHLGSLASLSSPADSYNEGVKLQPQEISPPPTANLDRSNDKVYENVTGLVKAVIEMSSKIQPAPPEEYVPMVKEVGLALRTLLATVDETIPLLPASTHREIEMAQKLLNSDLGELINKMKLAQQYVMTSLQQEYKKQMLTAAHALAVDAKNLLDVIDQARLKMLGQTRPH
Sequence of Streptavidin (Streptomyces avidinii) (P22629 whole entry, looked up): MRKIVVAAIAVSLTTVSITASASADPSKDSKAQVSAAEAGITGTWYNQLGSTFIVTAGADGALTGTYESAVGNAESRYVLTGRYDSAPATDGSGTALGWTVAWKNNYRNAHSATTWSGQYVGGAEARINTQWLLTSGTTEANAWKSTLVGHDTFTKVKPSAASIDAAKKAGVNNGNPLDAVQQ

Regarding `C#C[C@H](O[Si](C#Cc1ccc(Oc2ccccc2)cc1)(C(C)C)C(C)C)c1ccccc1`, the composite z-score in assay [1] was -0.179; in assay [2], 0.679; in assay [3], -0.6; in assay [4] it was 0.385; in assay [5], 0.101; in assay [6], 0.137. Further, the composite z-score in assay [8] was 0.104; in assay [9] it was 0.0936; in assay [11] it was 0.0942; in assay [16], 0.145; in assay [17] it was -0.082; in assay [18], 1.38. The composite z-score in assay [19] worked out at 0.122; in [20], 0.21. Also, the z-score in assay [7] was -1.83; in [10], 0.0848 (inactive); in assay [12], -0.868 (inactive); in assay [13], -0.0203 (inactive); in [14], 0.498 (inactive); in assay [15] it was 1.7 (inactive).

For the compound `CC(C)[Si](C#Cc1ccc(Oc2ccccc2)cc1)(O[Si](C#Cc1ccc(Oc2ccccc2)cc1)(C(C)C)C(C)C)C(C)C`, the composite z-score came out at 1.69 in assay [1]; 0.701 in [2]; 0.0273 in assay [3]; 0.654 in assay [4]; 0.218 in [5]; 0.925 in assay [6]. The composite z-score in [8] is 1.07; in assay [9] it was 0.372; in [11] it was 0.253; in assay [16], -0.286; in assay [17] it was 0.0403; in [18] it was 0.567. The figures for the composite z-score in assay [19] and in assay [20] were 0.514 and 1.05, respectively. The z-score was 0.108 in assay [7]; -0.637 (inactive) in [10]; 0.479 (inactive) in assay [12]; -0.614 (inactive) in assay [13]; 0.6 (inactive) in assay [14]; -0.378 (inactive) in assay [15].

Regarding `COCCOC(=O)N1C(=O)[C@@]2(c3cc(C#CCCO)ccc31)[C@H](C(=O)N1CCCCCCC1)[C@H]1C(=O)O[C@H](c3ccccc3)[C@H](c3ccccc3)N1[C@@H]2c1ccc(OCCO)cc1`, the composite z-score in assay [1] was determined as 1.19; in assay [2], 1.2; in [3] it was 0.959; in assay [4] it was 0.769; in assay [5], 1.4; in [6], 1.51. Further, the composite z-score in assay [8] turned out to be 1.6; in assay [9], 1.35; in assay [11], 0.87; in assay [16], 1.43; in [17] it was 1.38; in [18] it was 1.8. The composite z-score came to 1.44 in assay [19] and 1.53 in [20]. The z-score was -0.821 in assay [7]; 0.242 (inactive) in assay [10]; -1.2 (inactive) in assay [12]; -0.589 (inactive) in [13]; -0.581 (inactive) in [14]; -0.571 (inactive) in assay [15].

With `COCCOC(=O)N1C(=O)[C@@]2(c3ccccc31)[C@H](c1ccc(O)cc1)N1[C@H](c3ccccc3)[C@H](c3ccccc3)OC(=O)[C@H]1[C@@H]2C(=O)Nc1nc2ccccc2s1`, the composite z-score was 1.97 in [1]; 1.17 in assay [2]; 0.475 in assay [3]; 0.961 in [4]; 0.695 in assay [5]; 0.408 in assay [6]. Also, the composite z-score was 0.259 in [8]; 1.14 in [9]; 0.243 in [11]; 0.795 in [16]; 0.225 in assay [17]; 0.514 in assay [18]. Further, the figures for the composite z-score in [19] and in [20] were 1.23 and 1.13, respectively. In addition, the z-score was -2.42 in assay [7]; -1.32 (inactive) in assay [10]; -1.67 (inactive) in assay [12]; 0.272 (inactive) in [13]; -0.467 (inactive) in assay [14]; 2.42 (inactive) in assay [15].

Turning to `C=CCC(OC(C)=O)[C@@H]1[C@@H](N(Cc2cccc3ccccc23)C(=O)c2ccc(-c3ccccc3)cc2)c2cc(OCCCO)ccc2N1C(=O)c1ccc2ccccc2c1` (stereo not given in full), the composite z-score was -0.165 in assay [1]; 0.233 in assay [2]; 0.299 in assay [3]; 0.66 in assay [4]; 0.906 in assay [5]; -0.0101 in assay [6]. Moreover, the composite z-score in assay [8] was 0.389; in assay [9] it was 0.0002; in assay [11], -0.0128; in assay [16] it was 0.486; in assay [17] it was 0.0816; in assay [18], -0.219. Further, the composite z-score in assay [19] was -0.0217; in assay [20], 0.711. Besides, the z-score in [7] was 0.0927; in [10] it was 0.797 (inactive); in assay [12] it was 0.107 (inactive); in [13], -0.815 (inactive); in assay [14], 0.222 (inactive); in assay [15], 0.0667 (inactive).

The record behind these values is PubChem BioAssay.
